PubChem BioAssay
Results with a measured potency or affinity are listed apart. Inconclusive results are not listed. The source made the active and inactive calls. No rule for the calls is given here.

Assay: general cell-killing toxicity readout – plate reader, dry powder samples, cytotoxicity control for PAX8 inhibitor project, dose response (AID 743021)
Conditions: cell line, non-specific cytotoxicity counter-screen; series mostly up to 35 µM
In the case of `C[C@@H]1CCCCO[C@H](CN(C)Cc2ccc(Cl)c(Cl)c2)[C@H](C)CN([C@@H](C)CO)C(=O)c2cc(NC(=O)Nc3ccccc3)ccc2O1`, the outcome was “inactive”. For `COc1ccc(-c2nc3c(c(SCC(=O)Nc4cccc(O)c4)n2)Cc2c(CO)cnc(C)c2O3)cc1`, the outcome was “inactive”. With `COc1ccc(NC(=O)Nc2ccc3c(c2)CC(=O)N([C@H](C)CO)C[C@@H](C)[C@@H](CN(C)Cc2ccc(Oc4ccccc4)cc2)O3)cc1` the outcome was “inactive”. For `C[C@@H]1CCCCO[C@H](CN(C)Cc2ccc(C(F)(F)F)cc2)[C@H](C)CN([C@@H](C)CO)C(=O)c2cc(NS(=O)(=O)c3cccs3)ccc2O1`, the outcome was “inactive”. For `CN1c2ccc(-c3cccc(F)c3)cc2[C@@H]2[C@@H](CCN2C(=O)Cc2ccccc2)[C@@H]1CO`, the outcome was “inactive”. For `CCOc1ccc(NC(=O)Nc2cc(OCC(F)(F)F)cc(OCC(F)(F)F)c2)cc1`, the outcome was “inactive”. With `O=C(c1cc([N+](=O)[O-])ccc1N1CCOCC1)N1CCN(c2ccccc2)CC1` the outcome was “inactive”. In the case of `O=C(Nc1ccc(Cl)c(Cl)c1)N[C@@H]1CC[C@H](CCn2cc(C3CCCCC3)nn2)O[C@H]1CO`, the outcome was “inactive”. For `CCc1cc(-c2n[nH]c(C)c2-c2nc3ccccc3n2C)c(O)cc1O`, the outcome was “inactive”. For `COc1cccc(S(=O)(=O)N2CC[C@H]3[C@@H](CO)N(C)c4ccc(C#Cc5ccc(F)cc5)cc4[C@H]32)c1`, the outcome was “inactive”. With `COc1cccc2c1C(=O)c1c(O)c3c(c(O)c1C2=O)CC(O)(C(=O)CO)CC3OC1CC(N(C)C)C(O)C(C)O1` (centres undefined) the outcome was “inactive”. In the case of `O=C(C[C@H]1CC[C@H]2[C@@H](COC[C@@H](O)CN2Cc2ccc(Oc3ccccc3)cc2)O1)N1CCCCC1`, the outcome was “inactive”. With `C[C@@H]1CN([C@H](C)CO)C(=O)c2cc(NC(=O)Nc3ccc(F)cc3)ccc2O[C@@H](C)CCCCO[C@@H]1CN(C)Cc1ccc2c(c1)OCO2` the outcome was “inactive”. In the case of `C[C@@H]1CCCCO[C@H](CN(C)Cc2ccc(C(F)(F)F)cc2)[C@H](C)CN([C@H](C)CO)C(=O)c2cc(NS(=O)(=O)c3cccs3)ccc2O1`, the outcome was “inactive”. In the case of `C[C@@H]1CCCCO[C@@H](CN(C)Cc2ccc(C(F)(F)F)cc2)[C@@H](C)CN([C@@H](C)CO)C(=O)c2cc(NS(=O)(=O)c3ccc(F)cc3)ccc2O1`, the outcome was “inactive”. For `CCOc1ccc(C(CN2CCOCC2)C(C)=O)cc1OC` (centres undefined), the outcome was “inactive”. With `COc1ccc(NC(=O)c2c(Nc3ccccc3)sc(C(=O)c3ccc(F)cc3)c2N)cc1` the outcome was “inactive”. With `O=S(=O)(c1ccccc1F)N1CC[C@@H]2[C@@H](CO)Nc3ccc(C4=CCCCC4)cc3[C@@H]21` the outcome was “inactive”. With `Cc1noc(C)c1S(=O)(=O)N(C)C[C@@H]1OCCCC[C@H](C)Oc2ccc(NS(=O)(=O)c3ccc(Cl)cc3)cc2C(=O)N([C@H](C)CO)C[C@@H]1C` the outcome was “inactive”. With `O=C(Nc1cccc(NC(=O)c2cccs2)c1)c1ccc([N+](=O)[O-])o1` the outcome was “inactive”. For `O=C(Nc1cccc(Cl)c1)Nc1nnc(-c2ccncc2)s1`, the outcome was “inactive”. For `COC(=O)[C@]12CCCCC=C1N(Cc1ccc(Cl)cc1Cl)C(=O)[C@H](CC(=O)N1CCN(C(=O)c3ccco3)CC1)C2`, the outcome was “inactive”. For `OCCCNc1nccc(-c2cc(Nc3cccc(Cl)c3)ncn2)n1`, the outcome was “inactive”. With `COc1ccc(NC(=O)Nc2ccc3c(c2)C(=O)N([C@@H](C)CO)C[C@@H](C)[C@@H](CN(C)CC2CCCCC2)OCCCC[C@@H](C)O3)cc1` the outcome was “inactive”. With `C[C@@H]1CCCCO[C@@H](CN(C)C(=O)Nc2cccc3ccccc23)[C@H](C)CN([C@H](C)CO)C(=O)c2cc(NS(=O)(=O)c3ccccc3)ccc2O1` the outcome was “inactive”. With `C[C@@H]1CCCCO[C@H](CN(C)Cc2ccc(C(F)(F)F)cc2)[C@H](C)CN([C@H](C)CO)C(=O)c2cc(NS(=O)(=O)c3ccccc3)ccc2O1` the outcome was “inactive”. With `CCN(CC)S(=O)(=O)c1cc(NC(=O)Cn2ncc(Cl)c(Cl)c2=O)ccc1C` the outcome was “inactive”. With `C[C@@H]1CN([C@H](C)CO)S(=O)(=O)c2ccc(C#CC3CCCC3)cc2O[C@@H]1CN(C)C(=O)Cc1ccncc1` the outcome was “inactive”. For `Cc1ccc(-c2csc3ncnc(Sc4nnc(CN5CCCCCC5=O)o4)c23)cc1`, the outcome was “inactive”.
